Source: PubChem BioAssay AID463173 (ICCB-Longwood Screening Facility, Harvard Medical School, 2010)
Among all 52,000 compounds or so, about 4,300 (8.3%) were called active. Cut-off read from the data, not from the text of the source: active = survival mostly below about 52% (no sharp cut-off); inactive = mostly above about 56%. The full list was thinned out, with actives kept by preference.

Each molecule was assayed on DeltatarO mutant (assay: growth inhibition of S. aureus wild type versus tarO mutant, primary screen, teichoic acid synthesis inhibitors, RN4220, OD600 (AID 463173)). Details: OD600, 18 h, stronger effect = lower value, screened at 18.75 µg/mL (by protocol).
In the case of `Cc1ccc(CNC(=O)c2ccc3oc(=O)n(Cc4ccccc4)c3c2)cc1`, the survival is reported as 64% (inactive). In the case of `Cc1ccc(S(=O)(=O)c2nnn3c2nc(N2CCCCC2)c2sccc23)cc1`, the survival is reported as 104% (inactive). `COc1ccc(CNC(=O)c2cc3c(=O)n(Cc4cccs4)ccc3nc2C)cc1` was tested, and the survival was 37% (active). For `O=C(CCCc1nc(-c2ccccc2)no1)Nc1cc(C(F)(F)F)cc(C(F)(F)F)c1`, the survival was 19% (active). In the case of `COc1cccc(CNC(=O)c2cc3c(=O)n(Cc4cccnc4)ccc3nc2C)c1`, the survival is reported as 144% (inactive). In the case of `Cc1cc(C)cc(-n2ccnc(NCCc3ccccc3)c2=O)c1`, the survival is reported as 101% (inactive). In the case of `Cc1ccc(Cn2c(CNC(=O)CCc3ccccc3)nc3cccnc32)cc1`, the survival is reported as 97% (inactive). With `COc1ccccc1-c1c(C(F)(F)F)oc2c(CN3CCCCC3C)c(O)ccc2c1=O` (stereo unspecified) the survival was 62% (inactive). For `CCOc1ccc(NC(=O)c2cnc3sc(N4CCOCC4)nn3c2=O)cc1`, the survival was 97% (inactive). In the case of `CCCSc1nc2sc3c(c2c(=O)n1Cc1ccccc1)CC(C)(CC)OC3` (stereo unspecified), the survival is reported as 14% (active). In the case of `O=c1c2oc3ccccc3c2n(Cc2ccccc2)c(=O)n1Cc1ccco1`, the survival is reported as 95% (inactive). In the case of `C=CCN=C1SC(C)C(=O)N1S(=O)(=O)c1ccccc1` (stereo unspecified), the survival is reported as 57% (inactive). With `Cc1ccc(OCC(=O)NCC(=O)OCc2cc(=O)n3nc(C)sc3n2)cc1` the survival was 90% (inactive). In the case of `O=C(NCCc1ccc(Cl)cc1)c1ccc2c(c1)N(Cc1ccc(F)cc1)C(=O)CS2`, the survival is reported as 37% (active). In the case of `CCC(Oc1ccccc1F)C(=O)N1CCC(c2nc3ccccc3s2)CC1` (stereo unspecified), the survival is reported as 2% (active). For `O=C1CCSC2(C(=O)N(Cc3ccc(F)cc3)c3ccccc32)N1c1ccccc1` (stereo unspecified), the survival was 78% (inactive). For `COC(=O)c1ccc(Cl)cc1NC(=O)N(Cc1ccc(C)o1)C1CCN(C(C)=O)CC1`, the survival was 95% (inactive). With `CCOc1ccc(NC(=O)COc2ccc(S(=O)(=O)NC3CCCCC3)cc2)cc1` the survival was 62% (inactive). In the case of `CCN(CC)CCCNC(=O)c1ccc2c(c1)sc1nc(-c3ccc(C)cc3)cn12`, the survival is reported as 24% (active). In the case of `CCOc1ccc(NC(=O)c2nn(C)c3c2CS(=O)(=O)c2ccccc2-3)cc1`, the survival is reported as 60% (inactive). `Cc1ccc2occ(CC(=O)Nc3nnc(C(C)C)s3)c2c1` was tested, and the survival was 70% (inactive). `C=Cc1ccc(Cn2c(C(=O)OC)cc3sc(C)cc32)cc1` was tested, and the survival was 27% (active). With `CCOC(=O)c1c(C)oc2nc(C)nc(Nc3cc(C)cc(C)c3)c12` the survival was 89% (inactive). With `COc1ccccc1OCCCCn1c(-c2ccc(Cl)cc2)nc2ccccc2c1=O` the survival was 59% (inactive). `CCOc1ccccc1NC(=O)Cn1nnc2sc3c(c2c1=O)CCC(C(C)(C)C)C3` (stereo unspecified) was tested, and the survival was 106% (inactive). In the case of `COc1ccc(C2=C(C)C(=O)N(Cc3ccc(C(=O)NC(C)c4ccccc4)cc3)S2(=O)=O)cc1` (stereo unspecified), the survival is reported as 91% (inactive). For `COc1ccc(-c2cnnn2-c2ccc(NC(=O)c3ccc(S(=O)(=O)N(C)C)cc3)cc2)cc1`, the survival was 81% (inactive). With `CCc1cccc(C)c1NC(=O)CN1C(=O)c2c(c3ccccc3n2C)C1c1ccc(OC)cc1` (stereo unspecified) the survival was 83% (inactive). For `Cc1ccc(NC(=O)Cn2c(=O)n(CCCCCC(=O)NCc3ccc(F)cc3)c(=O)c3sccc32)c(C)c1`, the survival was 66% (inactive). With `COc1ccc(-c2noc(CSc3nnc(-c4ccncc4)n3-c3ccc(C)cc3)n2)cc1` the survival was 55% (inactive). In the case of `O=C(NCCc1ccc(Cl)cc1)c1c2c(nc3ccccc13)C(=O)N(C1CCCCC1)C2`, the survival is reported as 92% (inactive). For `Cc1cccc(NC(=O)N2CCN(C(=O)c3nsc4ccccc34)CC2)c1C`, the survival was 88% (inactive). For `COc1ccc(-c2ccc(NS(=O)(=O)c3cccc(C)c3)cc2)nn1`, the survival was 75% (inactive). With `CCCN(CCC)C(=O)CSc1nc2ccccc2c(=O)n1Cc1ccco1` the survival was 83% (inactive). In the case of `CCOC(=O)C1CCN(S(=O)(=O)c2cc3c4c(c2)CC(=O)N4CCC3)CC1`, the survival is reported as 83% (inactive). For `O=c1oc2cc(O)ccc2cc1-c1nnc(Nc2ccccc2F)s1`, the survival was 59% (inactive). With `CN(Cc1ccccc1)S(=O)(=O)c1nnc(NC(=O)c2cccc(Cl)c2)s1` the survival was 1% (active). For `Cc1cc(C)c(NC(=O)C2CCN(c3nn4c(=O)cc(C)nc4s3)CC2)c(C)c1`, the survival was 103% (inactive). For `Cc1ccccc1C(=O)Nc1sc2c(c1C(=O)O)CCC(C(C)(C)C)C2` (stereo unspecified), the survival was -2% (active). With `CN(C)CCNC(=O)C(=O)NCC(c1cccnc1)N1CCN(c2ccc(F)cc2)CC1` (stereo unspecified) the survival was 69% (inactive). `CC(=O)c1ccc(NC(=O)CCc2c(C)nn(-c3ccc4nncn4n3)c2C)cc1` was tested, and the survival was 91% (inactive). For `CCS(=O)(=O)N1CCc2cc(C(=O)Nc3ccc(C(=O)OC)cc3)ccc21`, the survival was 49% (inactive). With `Fc1ccccc1-n1ncc2c1ncn1nc(Cc3ccccc3)nc21` the survival was 74% (inactive). `Cc1oc(-c2ccc(Cl)cc2)nc1CS(=O)CC(=O)N1CCN(c2cccc(C(F)(F)F)c2)CC1` (stereo unspecified) was tested, and the survival was 99% (inactive). In the case of `CCCCn1cc(S(=O)(=O)c2ccc(C)c(C)c2)c(=O)c2cc(F)c(N3CCN(C)CC3)cc21`, the survival is reported as 101% (inactive). In the case of `O=C(c1ccc2c(c1)CCN2S(=O)(=O)c1ccc(Cl)cc1)N1CCN(c2ccccc2)CC1`, the survival is reported as 58% (inactive). In the case of `COc1ccc(-c2cc(C(F)(F)F)nc(SCC(=O)NCC(C)C)n2)cc1OC`, the survival is reported as 137% (inactive). In the case of `Cc1cc(N2CCN(C)CC2)nc2ccc(NC(=O)Nc3cccc(Cl)c3)cc12`, the survival is reported as 70% (inactive). With `CCn1c(C(=O)NCc2cccc(Br)c2)cc2oc3ccccc3c21` the survival was 50% (inactive). With `CCCN1CCN(CCCNC(=O)c2ccc3c(c2)sc2nc(-c4ccc(OC)cc4)cn23)CC1` the survival was 73% (inactive). With `CCc1ccccc1NC(=O)[C@@H](c1ccccc1)N1Cc2ccccc2C1=O` the survival was 4% (active). In the case of `COc1cccc(NS(=O)(=O)c2ccc3[nH]cc(C(=O)NCCc4ccccc4)c(=O)c3c2)c1`, the survival is reported as 83% (inactive). `Cc1cc(C)cc(NC(=O)Cn2nnc(C(=O)NCc3ccccc3Cl)c2N)c1` was tested, and the survival was 72% (inactive). In the case of `Cn1cnc(S(=O)(=O)N2CCCC(C(=O)Nc3ccc(OC(F)(F)F)cc3)C2)c1` (stereo unspecified), the survival is reported as 25% (active). For `Cc1c(-c2cccc(NC(=O)Nc3ccc(Cl)cc3)c2)nc2ncccn12`, the survival was -2% (active). `COc1ccc(S(=O)(=O)NCCc2nnc3ccc(SCC(=O)Nc4ccc(C(F)(F)F)cc4)nn23)cc1` was tested, and the survival was 81% (inactive).
